aSyn UTR inh = MLPCN primary screen, SNCA 5' untranslated region | AID 1813, 2009 | inhibition, % (tested at 7.5 µM) | alpha-synuclein 5'UTR reporter, inhibitor activity | 0.82% of 300,000 active; in the data active = inhibition above about 60%;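 note: H4 neuroglioblastoma cells stably carrying SNCA 5'UTR luciferase fusion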
H9c2 TAG inh = inhibitors of triacylglycerol accumulation, primary screen, cell-based, uHTS, fluorescence, H9c2; H9c2 cells, Nile Red lipid (TAG) fluorescence; cells loaded with 200 µM oleic acid; inhibition, % at 12.5 µM; 0.66% of 230,000 active; AID 651582, 2012;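 active = pattern-corrected inhibition of lipid staining of at least 50% with the nuclear-stain viability signal not falling by more than 50%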
697 NFkB inh = inhibitors of PMA/ionomycin-induced NF-kB reporter, 697 cells, primary screen, B-cell NF-kB inhibitor project, cell-based, luminescence, uHTS | 0.33% of 330,000 active | inhibition, % at 4 µM | 697 B-cell NF-kB luciferase reporter, 16 h; in the data active = inhibition above about 35%
Shn3 3UTR inh = reduction of Shn3 3'UTR firefly luciferase signal, primary screen, Schnurri-3 inhibitor project, cell-based, Clone20 osteoblasts, set 2; AID 588674, 2011; 0.52% of 360,000 active; inhibition, % at 12.5 µM; Clone20 osteoblast Shn3 3'UTR firefly luciferase, 24 h;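 active = mean inhibition of at least 75% with every replicate also reaching 75%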
Gli-Sufu antag = Gli-Sufu pathway antagonists, primary screen, luciferase luminescence, Sufu-KO-LIGHT cells, uHTS; Sufu-KO-LIGHT fibroblasts, Gli luciferase reporter luminescence; inhibition, % at 5 µM; AID 588413, 2011; 0.74% of 340,000 active;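 active = inhibition above about 55%, limit read from the data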
Jurkat NFkB inh = inhibitors of induced NF-kB luciferase reporter, primary screen, TCR NF-kB activation inhibitor project, cell-based, luminescence, uHTS; AID 435003, 2010; 0.53% of 330,000 active; Jurkat, PMA/ionomycin-induced NF-kB luciferase reporter; inhibition, % at 4 µM; in the data active = inhibition above about 50%
Gli antag conf = Gli-SUFU pathway antagonists, confirmation, single concentration, luciferase luminescence, Sufu-KO-LIGHT cells; shares compounds with Gli-Sufu antag; Gli luciferase reporter; inhibition, % at 5 µM; 40% of 2,500 active; AID 602428, 2012;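 active = mean inhibition at 5 µM reaching about 45%, limit read from the data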
Gli cytotox = cytotoxicity in Sufu-KO-LIGHT cells, confirmation, cytotoxicity control for Gli-SUFU antagonist project, cell-based, ATP luminescence, single concentration | shares compounds with Gli-Sufu antag | cytotoxicity, % at 5 µM | 32% of 2,500 active;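 active = mean cytotoxicity at 5 µM above about 25%, limit read from the data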;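 note: cells exposed to compound overnight for roughly 16 to 18 hours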
Wnt3a cs = Wnt3a reporter signal inhibition, confirmation, counter-screen for Gli-SUFU antagonist project, Wnt-LIGHT cells, luminescence, single concentration. inhibition, % at 6.25 µM. Wnt3a-driven luciferase reporter. shares compounds with Gli-Sufu antag. 20% of 2,500 active. AID 651995, 2013;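 active = mean inhibition above about 25%, limit read from the data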
Large screens that a line does not name were inactive (follow-up assays come after a bar, where shown). Shown are actives, neighbours in structure and some others; about 2.3% of the full set was active somewhere.

Clc1ccccc1-c1nnc2sc(-c3ccncc3)nn12	none (no result: H9c2 TAG inh)
CCOCCCNC(=S)N(Cc1ccco1)Cc1cc2cc3c(cc2[nH]c1=O)OCCO3	none
O=C(O)c1ccccc1C(=O)Nc1ccc(Oc2ccccc2)cc1	none
CCC(C(=O)NCCc1ccc(OC)c(OC)c1)n1nc(C)n2c(cc3occc32)c1=O (stereo not drawn)	none (no result: H9c2 TAG inh)
Clc1cccc(-c2nc(-c3ccc(-c4nn[nH]n4)cc3)no2)c1	none (no result: aSyn UTR inh)
N#Cc1ccc(COC(=O)C2CCC(=O)N2)cc1 (stereo not drawn)	Gli-Sufu antag 99 | Gli antag conf inactive | Gli cytotox inactive | Wnt3a cs inactive
Cc1ccc(S(=O)(=O)n2c(C)nc3cc(C)ccc32)cc1	none
Cc1ccc(Cl)cc1S(=O)(=O)N1CCC(C(=O)NC2CCN(Cc3ccccc3)CC2)CC1	none (no result: H9c2 TAG inh) | Gli antag conf inactive | Gli cytotox inactive | Wnt3a cs inactive
CCOC(=O)c1sc(NC(=O)c2cccc(S(=O)(=O)N3CCc4ccccc43)c2)c(C#N)c1C	Gli-Sufu antag 73 | Gli antag conf 78 | Gli cytotox inactive | Wnt3a cs 72
O=C(O)c1ccccc1C(=O)N1CCN(c2cccc(Cl)c2)CC1	none
CC(=O)Nc1cccc(NC(=O)CCn2cnc3cc(C)c(C)cc32)c1	Gli-Sufu antag 58.1 (no result: H9c2 TAG inh) | Gli antag conf inactive | Gli cytotox inactive | Wnt3a cs inactive
Cn1c(CN2CCCCC2)nc2cc([N+](=O)[O-])ccc21	none
O=C(CCNS(=O)(=O)c1ccc2c(c1)CCC(=O)N2)NCc1cccnc1	none
COc1cnc(SCC(=O)O)[nH]c1=O	Gli-Sufu antag 61.8 | Gli antag conf inactive | Gli cytotox inactive | Wnt3a cs inactive
Cc1cccc(-n2ncc3c2CCCC3NC(=O)C2=CC(=O)CC(C)(C)O2)c1C (stereo not drawn)	Gli-Sufu antag 58 | Gli antag conf inactive | Gli cytotox 31 | Wnt3a cs inactive
O=C(NC1(C(F)(F)F)NC(=O)N(CCc2ccccc2)C1=O)C1CC1 (stereo not drawn)	none (no result: H9c2 TAG inh)
CC(OCC(O)CN1CCN(S(=O)(=O)c2ccc(Cl)cc2)CC1)c1ccc(Cl)cc1 (stereo not drawn)	none (no result: aSyn UTR inh, 697 NFkB inh, Gli-Sufu antag, Jurkat NFkB inh)
Cc1ccc(C(=O)NC(C)c2ccncc2)o1 (stereo not drawn)	none
COc1ccc(C2(c3ccc(OC)cc3)NC(=O)N(CC(=O)N(C)c3ccccc3)C2=O)cc1	none
O=[N+]([O-])c1ccc(N2CCCCC2)cc1NCCOc1ccccc1	none
O=C(Cn1cnc2ccccc21)Nc1ccc(SC(F)F)cc1	Shn3 3UTR inh inconclusive, Gli-Sufu antag 65.1 | Gli antag conf 56.8 | Gli cytotox 37.2 | Wnt3a cs inactive
COc1ccc(N2CCN(C3CCCN(C(=O)c4ccoc4)C3)CC2)cc1 (stereo not drawn)	Gli-Sufu antag 55.0 (no result: H9c2 TAG inh) | Gli antag conf inactive | Gli cytotox inactive | Wnt3a cs inactive
COc1ccc2nc(C)cc(NCc3cccc(C(F)(F)F)c3)c2c1	none (no result: H9c2 TAG inh)
FC(F)Sc1ccc(-n2c(-c3ccc(Cl)cc3)c[n+]3c2CCC3)cc1	none | Gli antag conf inactive | Gli cytotox inactive | Wnt3a cs inactive
CCOC(=O)c1ccc2c(c1)n(CC)c(/C=C/N(C)c1ccccc1)[n+]2CC	Gli-Sufu antag 83.3 (no result: H9c2 TAG inh) | Gli antag conf 85.5 | Gli cytotox 30.7 | Wnt3a cs 33.5

Screening data: PubChem BioAssay, several laboratories
